# The list is not random: actives were taken first. Their share in the collection is about 3.4%.
# TEAD-YAP block = TEAD-YAP interaction inhibition | actives 1.4% (n = 640,000) | AID 1259422 | inhibition, % at 9.12 µM | HEK-TIYL cells, TEAD-Gal4/YAP UAS-luciferase luminescence; in the data active = inhibition above about 32%;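 note: 0% = median of test compound wells and 100% = reference inhibitor wells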
# FBW7 activator = human FBW7 E3 ligase activation, primary screen | Q969H0 | AlphaScreen FBW7–phospho-cyclin E peptide binding, activator screen | normalized activity (activation), % at 26.1 µM | actives 0.13% (n = 650,000) | AID 1259310; in the data active = normalized activity above about 1.9%;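 note: purified mutant Fbw7 with reduced substrate affinity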
# GPR151 activ = human GPR151 activation | Q8TDV0 | PathHunter beta-arrestin GPR151 cells, luminescence | activation, % at 11.2 µM | actives 1% (n = 650,000) | AID 1508602; in the data active = activation above about 4.9%;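 note: 0% = median of compound wells and 100% = cells with positive control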
# MITF primary = human MITF inhibition, primary screen. O75030. AlphaScreen MITF homodimerization, bead proximity signal. inhibition, % at 2.6 µM. actives 0.91% (n = 650,000); in the data active = inhibition above about 50%;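 note: 0% = vehicle wells with protein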
# Target sequence (O75030 whole entry, looked up): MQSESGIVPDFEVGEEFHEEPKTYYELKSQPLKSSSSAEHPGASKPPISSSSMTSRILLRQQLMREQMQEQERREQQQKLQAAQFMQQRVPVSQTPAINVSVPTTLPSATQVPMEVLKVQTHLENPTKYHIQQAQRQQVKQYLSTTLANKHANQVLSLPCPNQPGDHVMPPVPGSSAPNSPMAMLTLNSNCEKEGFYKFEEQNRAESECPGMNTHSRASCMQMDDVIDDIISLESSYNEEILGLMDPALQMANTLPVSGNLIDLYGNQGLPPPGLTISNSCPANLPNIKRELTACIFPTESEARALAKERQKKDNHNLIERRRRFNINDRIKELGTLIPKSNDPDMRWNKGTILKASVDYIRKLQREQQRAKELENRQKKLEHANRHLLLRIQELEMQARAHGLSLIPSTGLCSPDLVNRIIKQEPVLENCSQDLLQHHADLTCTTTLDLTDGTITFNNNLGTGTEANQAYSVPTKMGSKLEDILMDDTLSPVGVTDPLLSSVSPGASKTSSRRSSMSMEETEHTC
# Numbers without * were called inactive; . = not tested or not shown; ! = not active in a repeat.
SMILES,TEAD-YAP block,FBW7 activator,GPR151 activ,MITF primary
COc1ccc(C(=O)COC(=O)CCC(=O)Nc2ccc(Cl)c(Cl)c2)cc1,2,0,2,-6
C=CCn1c(=O)c2c(nc3n(-c4ccccc4C)c(C)cn23)n(C)c1=O,6,2.1*,0,23
CC1=C(C#N)C(c2ccc(C)cc2)C2=C(CC(c3ccccc3)CC2=O)N1 (centres undefined),32*,0,-1,2
Oc1c(CN2CCOCC2)cc(Br)c2cccnc12,49*,0,1,47
COc1cccc(-c2nnnn2-c2cccc(OC)c2)c1,-2,1,0,6
Cc1cccc(NC(=O)c2ccc(CN3CCc4ccccc4C3)cc2)c1,36*,0,0,-3
O=[N+]([O-])c1ccc(CN2CCCC(CO)C2)cc1 (centres undefined),4,0,0,-13
OCC1CCCN1c1nc(NCc2nc3ccccc3[nH]2)c2ncn(-c3ccccc3)c2n1 (centres undefined),48*,0,1,9
CC1(C(=O)O)NCCc2cc(O)c(O)cc21 (centres undefined),.,0,0,66*
O=C1OC(/C=C/c2cccc(Cl)c2Cl)=NC/1=C\c1ccccc1Cl,-5,0,-1,-9
COc1cc(C2C(C#N)=C(N)Oc3c2ccc2ccccc32)cc(Br)c1O (centres undefined),64*,0,-1,10
Cc1ccc(-n2nc3cc(C)c(N)cc3n2)cc1,37*,0,-1,-11
CCOc1ccccc1N=CC1=C(O)CC(c2ccccc2)CC1=O (centres undefined),5,2.0*!,1,3
CN(C)CCN(CC1CCCC1)C(=O)Nc1ccc(-c2cn[nH]c2)cc1N(C)CCN(C)C,36*,0,1,12
Cc1ccc(CNC(=O)CSC2=Nc3ccccc3C3=NC(C(C)C)C(=O)N23)cc1 (centres undefined),-7,0,1,-8
Cc1ccc(C2=NN(C(=O)c3ccncc3)C(c3ccccc3F)C2)cc1 (centres undefined),47*,0,0,5
Cc1c(C(=O)NC2=NCCS2)oc2ccccc12,38*,0,-6,-25
C/C(=N\Nc1nc2c(c(=O)[nH]c(=O)n2C)n1CC(C)O)c1ccc([N+](=O)[O-])cc1 (centres undefined),1,1,0,-6
O=C(CCCn1nnc(-c2ccc(F)cc2)n1)c1ccc(O)cc1,-2,0,-1,2
CCN(CC)c1ccc2cc(-c3nc4ccccc4s3)c(=O)oc2c1,77*,0,-1,-6
COC(=O)C(Cc1ccc(O)cc1)NC(=O)c1ccco1 (centres undefined),0,0,0,-2
Cc1cc(C)c(N(C(=O)CCl)C(=O)C2CCCN2C(=O)CCl)c(C)c1 (centres undefined),32*,0,1,4
CC(=O)N(C1=C(N2CCOCC2)C(=O)c2ccccc2C1=O)c1ccc(F)c(F)c1,32*,0,1,24
CCC(CC)C(=O)N1c2ccccc2C(=C2SC(C(=O)OC)=C(C(=O)OC)S2)C(=S)C1(C)C,4,0,1,55*
O=C(Nc1cccc([N+](=O)[O-])c1)NC(C(F)(F)F)C(F)(F)F,-4,0,1,2
SMILES,TEAD-YAP block,FBW7 activator,GPR151 activ,MITF primary
CC(C)NS(=O)(=O)c1ccc(Cc2ccc(S(=O)(=O)NC(C)C)cc2)cc1,35*,0,1,5
O=C(Nc1ccc2c(c1)N(C(=O)C1CCCO1)CC2)c1cc2ccccc2oc1=O (centres undefined),57*,0,-1,-5
CCOCCCN1Cc2cc3cc(OC)ccc3nc2OCC1=O,9,0,1,11
COC(=O)c1c(N)sc(C(=O)Nc2cccc(Cl)c2C)c1C,69*,0,-4,4
O=C(COC(=O)c1cc([N+](=O)[O-])ccc1NCCO)Nc1ccc(F)cc1,11,0,1,-38
Cc1ccc(CSc2ccc(C(=O)NNC(=O)c3ccccn3)cc2[N+](=O)[O-])cc1,50*,0,-2,27
COc1ccc2c(c1)C(C)CC(C)(C)N2C(=O)CSc1ncccn1 (centres undefined),-2,0,1,2
COc1ccc2nc(Cl)c(C3CC(c4ccc(Cl)cc4)=NN3C(=O)CCCC(=O)O)cc2c1 (centres undefined),-3,0,0,7
Nc1nc(Nc2ccc(N3CCOCC3)cc2)cc(Nc2nccc3ccccc23)n1,40*,0,1,17
C#CCOc1cc(Br)c(/C=C2/NC(=O)NC2=O)cc1OCC,32*,0,0,-6
O=[N+]([O-])c1ccccc1CN1CCC(O)CC1,-9,0,1,21
Cc1ccccc1C(=O)Nc1noc2ccccc12,43*,0,-12,-2
CCN(CC)CCNc1cc(C)nc2c1C(=O)C(=O)C=C2N1CCCCC1,94*,0,0,9
CCOC(=O)c1ccccc1NC(=O)c1sc2nc(C)[nH]c(=O)c2c1C,0,0,0,-6
O=C(N/N=C/c1cccc(O)c1O)c1cc(O)cc(O)c1,31,-1,-1,61*
CCc1cc(C(=O)Cc2ccc(OC)cc2)c(O)cc1O,1,0,1,-6
Cc1ccc(C(=O)c2sc3nc4c(cc3c2N)C(=O)CCC4)cc1,47*,0,-2,-12
COc1ccc(/C=C/c2nc3ccccc3c(=O)o2)cc1,75*,0,-10,-5
CCCCC1=NN2C(=N)/C(=C/c3ccc(OCCOc4ccc(C)c(C)c4)c(OCC)c3)C(=O)N=C2S1,13,0,2,9
COc1ccc(NC(=S)NNc2ccc(C(=O)O)cc2)cc1,40*,0,-1,2
Oc1ccccc1-c1ccc2c(-c3ccc(N4CCNCC4)cc3)[nH]nc2n1,61*,0,1,8
CCC(C)C(=O)Nc1nnc(SCC(=O)NC2CCCC2)s1 (centres undefined),5,0,0,13
CCC(C)NC(=O)c1ccc(CNC(=O)c2cccc(Br)c2)cc1 (centres undefined),0,0,-1,14
COc1ccc(C2C(=O)c3ccccc3C2=O)cc1,-4,0,-1,7
CCOc1ccccc1C1CC(=O)NC(SCC)=C1C#N (centres undefined),7,0,0,12
CCN1/C(=C/c2ccc3ccccc3[n+]2CC)C=Cc2ccccc21,88*,0,4,20
CCOC(=O)C1=C(C)N=c2s/c(=C/c3cc(C)n(-c4ccc(Br)cc4)c3C)c(=O)n2C1c1ccc2c(c1)OCO2 (centres undefined),6,0,0,4
C=CCOC(=O)C1=C(C)Nc2c(c(=O)n(C)c(=O)n2C)C1c1cccc(OC)c1 (centres undefined),4,0,2,1
COC(=O)c1nn(-c2ccc(-c3ccccc3)cc2)cc1O,81*,0,-6,15
